Reference: PubChem BioAssay (EPA / NIEHS)
Calls of active or inactive are those of the source. Rule for the calls: active = hit-call score of the fitted dose curve at least 0.9, where 1 is the maximum; inactive = score below 0.9.

Target: Estrogen receptor (Homo sapiens) (UniProt P03372)
Assay: OT_ERa_GFPERaERE_0480: Odyssey Thera (OT) 8-hour HeLa Transcription Induction Assay for Estrogen Receptor (AID 2283381)
Experimental: OT_ERa_GFPERaERE_0480 is a cell-based, single-readout assay that uses HeLa, a human cervix cell line, with measurements taken at 8 hours after chemical dosing in a 384-well plate.OT_ERa_GFPERaERE_0480 is one of one assay component(s) measured or calculated from the OT_ERa_GFPERaERE_0480 assay. It is designed to make measurements of fluorescent protein induction, a form of inducible reporter, as detected with optical microscopy: fluorescence microscopy signals by Microscopy technology.Data from the assay component OT_ERa_GFPERaERE_0480 was analyzed into 1 assay endpoint. This assay endpoint, OT_ERa_EREGFP_0480, was analyzed in the positive analysis fitting direction relative to DMSO as the negative control and baseline of activity. Using a type of inducible reporter, measures of receptor for gain-of-signal activity can be used to understand the reporter gene at the pathway-level as they relate to the gene ESR1. Furthermore, this assay endpoint can be referred to as a primary readout, because the performed assay has only produced 1 assay endpoint. To generalize the intended target to other relatable targets, this assay endpoint is annotated to the nuclear receptor intended target family, where the subfamily is steroidal.
All assay endpoints are quantified using high content image analysis algorithms.

Sequence of Estrogen receptor (Homo sapiens) (P03372 whole entry, looked up): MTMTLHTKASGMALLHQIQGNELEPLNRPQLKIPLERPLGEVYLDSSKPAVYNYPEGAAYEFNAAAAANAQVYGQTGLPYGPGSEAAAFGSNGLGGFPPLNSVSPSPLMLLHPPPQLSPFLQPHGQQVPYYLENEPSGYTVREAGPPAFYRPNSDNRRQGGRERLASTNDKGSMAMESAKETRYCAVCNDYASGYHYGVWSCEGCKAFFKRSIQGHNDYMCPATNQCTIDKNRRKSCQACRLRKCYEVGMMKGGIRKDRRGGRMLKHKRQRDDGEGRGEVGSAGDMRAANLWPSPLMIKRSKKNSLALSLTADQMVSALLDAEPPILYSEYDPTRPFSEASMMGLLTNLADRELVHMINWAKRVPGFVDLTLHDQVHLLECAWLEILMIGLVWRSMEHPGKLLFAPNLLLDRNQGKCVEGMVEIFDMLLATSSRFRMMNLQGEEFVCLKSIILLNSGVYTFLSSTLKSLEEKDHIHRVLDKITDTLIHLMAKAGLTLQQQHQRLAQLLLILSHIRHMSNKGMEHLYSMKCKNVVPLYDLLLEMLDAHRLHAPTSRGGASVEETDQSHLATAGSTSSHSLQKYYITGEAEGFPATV

Compound | outcome | AC50
N#Cc1c(Cl)cccc1Cl | inactive | 
COP(=S)(OC)SCn1nnc2ccccc2c1=O | inactive | 
CC(C)Nc1nc(Cl)nc(NC(C)C)n1 | inactive | 
CC(C)N1C(=O)c2ccccc2NS1(=O)=O | inactive | 
CNC(=O)Oc1cccc2ccccc12 | inactive | 
CC1(C)C(C(=O)OC(C#N)c2cccc(Oc3ccccc3)c2)C1(C)C (stereo not given) | inactive | 
CCCN(CC)CC1COC2(CCC(C(C)(C)C)CC2)O1 (stereo not given) | inactive | 
CS(=O)(=O)c1ccc(C(=O)C2C(=O)CCCC2=O)c([N+](=O)[O-])c1 | inactive | 
O=C1C2CC=CCC2C(=O)N1SC(Cl)(Cl)Cl (stereo not given) | inactive | 
N#Cc1c[nH]cc1-c1cccc2c1OC(F)(F)O2 | inactive | 
Nc1cnn(-c2ccccc2)c(=O)c1Cl | inactive | 
CCOP(=O)(OCC)Oc1nc(Cl)c(Cl)cc1Cl | inactive | 
O=C(O)c1c(Cl)ccc2cc(Cl)cnc12 | inactive | 
CCN(CC)c1nc(C)cc(OP(=S)(OC)OC)n1 | inactive | 
Cc1nc(N(C)C)nc(OC(=O)N(C)C)c1C | inactive | 
COC(=O)NC(=S)Nc1ccccc1NC(=S)NC(=O)OC | inactive | 
CC1(C)CON(Cc2ccccc2Cl)C1=O | inactive | 
Cc1cnc(C2=NC(C)(C(C)C)C(=O)N2)c(C(=O)O)c1 (stereo not given) | inactive | 
CN/C(=N\[N+](=O)[O-])NCc1cnc(Cl)s1 | inactive | 
CCCC(=NOCC)C1=C(O)CC(CC(C)SCC)CC1=O (stereo not given) | inactive | 

Compound | outcome | AC50
CNC(=O)N(C)c1nnc(C(C)(C)C)s1 | inactive | 
Cc1c(COC(=O)[C@@H]2[C@H](/C=C(\Cl)C(F)(F)F)C2(C)C)cccc1-c1ccccc1 | inactive | 
CCNC(=O)NC(=O)C(C#N)=NOC | inactive | 
CC(C)(C)C(=O)C(Oc1ccc(Cl)cc1)n1cncn1 (stereo not given) | inactive | 
CS(=O)(=O)c1cc(C(F)(F)F)ccc1C(=O)c1cnoc1C1CC1 | inactive | 
Cn1c(-c2ccccc2)cc(-c2ccccc2)[n+]1C | inactive | 
COP(=S)(OC)Oc1ccc([N+](=O)[O-])c(C)c1 | inactive | 
COC(=O)c1c(C(F)F)nc(C(F)(F)F)c(C2=NCCS2)c1CC(C)C | inactive | 
O=c1n(Cl)c(=O)n(Cl)c(=O)n1Cl | inactive | 
COC(=O)NS(=O)(=O)c1ccc(N)cc1 | inactive | 
CCN(CC)C(=O)C(C)Oc1cccc2ccccc12 (stereo not given) | inactive | 
COc1cc(OC)nc(NC(=O)NS(=O)(=O)c2ncccc2OCC(F)(F)F)n1 | inactive | 
COc1ccc(-c2ccccc2)cc1NNC(=O)OC(C)C | inactive | 
N#CN=C1SCCN1Cc1ccc(Cl)nc1 | inactive | 
O=C(Nc1ccccc1-c1ccc(Cl)cc1)c1cccnc1Cl | inactive | 
CC(C)NC(=O)N1CC(=O)N(c2cc(Cl)cc(Cl)c2)C1=O | inactive | 
CCCCOCN(C(=O)CCl)c1c(CC)cccc1CC |  | 71.3 µM (active)
O=P(O)(O)CCCl | inactive | 
COP(=O)(OC)O/C(C)=C/C(=O)N(C)C | inactive | 
CCSC(=O)N1CCCCCC1 | inactive | 
